According to the supplement of paper PMC10849652:
Of roughly 7,900 targets only a part is listed; those with a hit were picked by preference. About 0.6% of all pairs of compound and target were hits.

compound: c1cn2cc(-c3ccc4cn[nH]c4c3)nc(Nc3ccc(N4CCOCC4)cc3)c2n1 [entospletinib]; assay: log2 fold change, soluble protein after heating vs DMSO (PISA); higher = thermal stabilisation; K562 cells, 10 uM, 30 min; active = over 0.2 and 3.5 SD of the protein, either way, in both replicates (recomputed)
Summary of the method: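 K562 cells (2×10^6 cells/mL) were treated with 10 μM compound for 30 min, and aliquots were heated for 3 min over 48°C-58°C. Pooled aliquots were extracted in PBS with 0.5% NP-40 at 4°C, and the supernatant after 21,000xg for 90 min was measured by TMTpro 16plex LC-MS/MS with channel sums equalised. Reported thermal stability, relative to control samples and from duplicates, is a log2 fold change.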

UniProt Q96QZ7, sequence (Q96QZ7 whole entry, looked up): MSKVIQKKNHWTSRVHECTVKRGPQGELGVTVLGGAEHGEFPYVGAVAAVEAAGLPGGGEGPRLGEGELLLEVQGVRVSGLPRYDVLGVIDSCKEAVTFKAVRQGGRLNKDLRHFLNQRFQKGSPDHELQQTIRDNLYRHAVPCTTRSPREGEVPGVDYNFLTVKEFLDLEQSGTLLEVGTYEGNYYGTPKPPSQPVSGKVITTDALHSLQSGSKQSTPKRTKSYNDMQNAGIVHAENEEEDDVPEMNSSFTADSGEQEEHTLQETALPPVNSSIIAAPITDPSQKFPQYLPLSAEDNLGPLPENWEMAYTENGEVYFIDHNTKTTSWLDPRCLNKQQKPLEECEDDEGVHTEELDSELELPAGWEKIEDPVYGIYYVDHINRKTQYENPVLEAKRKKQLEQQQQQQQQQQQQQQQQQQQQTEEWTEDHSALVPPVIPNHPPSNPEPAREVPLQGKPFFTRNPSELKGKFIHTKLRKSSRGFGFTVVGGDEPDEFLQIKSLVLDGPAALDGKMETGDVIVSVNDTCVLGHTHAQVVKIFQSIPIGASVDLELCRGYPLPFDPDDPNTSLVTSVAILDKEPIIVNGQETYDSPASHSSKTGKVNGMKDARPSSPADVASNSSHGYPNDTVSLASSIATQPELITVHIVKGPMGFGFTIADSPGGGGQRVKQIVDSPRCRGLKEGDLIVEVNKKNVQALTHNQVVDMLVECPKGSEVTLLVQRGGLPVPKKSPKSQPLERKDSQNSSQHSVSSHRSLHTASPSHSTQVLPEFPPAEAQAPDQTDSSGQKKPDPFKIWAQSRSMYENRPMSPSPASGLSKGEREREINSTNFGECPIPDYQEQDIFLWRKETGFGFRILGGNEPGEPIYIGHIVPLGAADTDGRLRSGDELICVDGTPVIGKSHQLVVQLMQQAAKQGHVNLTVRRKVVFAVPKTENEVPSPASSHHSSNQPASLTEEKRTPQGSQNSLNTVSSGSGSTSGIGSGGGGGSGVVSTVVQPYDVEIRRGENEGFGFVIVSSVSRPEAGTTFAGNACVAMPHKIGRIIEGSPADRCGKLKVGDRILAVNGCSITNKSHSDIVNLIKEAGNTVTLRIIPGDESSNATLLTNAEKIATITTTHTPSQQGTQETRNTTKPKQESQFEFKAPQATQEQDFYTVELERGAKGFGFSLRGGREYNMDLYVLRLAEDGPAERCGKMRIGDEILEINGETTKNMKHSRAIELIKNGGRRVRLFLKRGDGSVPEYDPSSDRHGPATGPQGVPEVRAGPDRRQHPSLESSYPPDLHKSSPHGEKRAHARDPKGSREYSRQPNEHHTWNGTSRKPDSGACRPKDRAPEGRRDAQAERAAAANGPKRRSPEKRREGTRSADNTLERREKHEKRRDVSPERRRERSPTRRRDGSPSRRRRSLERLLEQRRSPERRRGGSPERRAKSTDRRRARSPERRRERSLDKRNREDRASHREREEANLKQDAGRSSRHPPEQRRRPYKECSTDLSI
UniProt O15066, sequence (O15066 whole entry, looked up): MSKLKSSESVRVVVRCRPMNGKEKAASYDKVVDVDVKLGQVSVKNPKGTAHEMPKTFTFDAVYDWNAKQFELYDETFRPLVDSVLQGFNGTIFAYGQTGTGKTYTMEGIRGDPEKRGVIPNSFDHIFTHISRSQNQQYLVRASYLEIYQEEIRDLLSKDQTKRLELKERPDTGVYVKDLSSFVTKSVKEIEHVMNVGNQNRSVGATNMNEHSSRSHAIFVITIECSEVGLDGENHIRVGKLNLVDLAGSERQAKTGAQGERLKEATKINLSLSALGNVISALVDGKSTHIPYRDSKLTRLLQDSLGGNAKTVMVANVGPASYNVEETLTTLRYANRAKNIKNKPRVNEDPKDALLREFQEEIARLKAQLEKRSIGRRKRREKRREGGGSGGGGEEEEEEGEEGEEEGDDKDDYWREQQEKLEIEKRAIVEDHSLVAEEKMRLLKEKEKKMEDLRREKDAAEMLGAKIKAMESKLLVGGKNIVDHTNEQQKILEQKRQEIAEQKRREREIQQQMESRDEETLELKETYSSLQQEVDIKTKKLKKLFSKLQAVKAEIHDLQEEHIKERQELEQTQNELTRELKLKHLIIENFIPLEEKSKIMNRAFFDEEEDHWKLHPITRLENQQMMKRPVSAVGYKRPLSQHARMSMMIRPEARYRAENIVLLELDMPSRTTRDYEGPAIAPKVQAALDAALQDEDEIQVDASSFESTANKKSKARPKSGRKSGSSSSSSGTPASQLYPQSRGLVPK
UniProt Q9NQG6, sequence (Q9NQG6 whole entry, looked up): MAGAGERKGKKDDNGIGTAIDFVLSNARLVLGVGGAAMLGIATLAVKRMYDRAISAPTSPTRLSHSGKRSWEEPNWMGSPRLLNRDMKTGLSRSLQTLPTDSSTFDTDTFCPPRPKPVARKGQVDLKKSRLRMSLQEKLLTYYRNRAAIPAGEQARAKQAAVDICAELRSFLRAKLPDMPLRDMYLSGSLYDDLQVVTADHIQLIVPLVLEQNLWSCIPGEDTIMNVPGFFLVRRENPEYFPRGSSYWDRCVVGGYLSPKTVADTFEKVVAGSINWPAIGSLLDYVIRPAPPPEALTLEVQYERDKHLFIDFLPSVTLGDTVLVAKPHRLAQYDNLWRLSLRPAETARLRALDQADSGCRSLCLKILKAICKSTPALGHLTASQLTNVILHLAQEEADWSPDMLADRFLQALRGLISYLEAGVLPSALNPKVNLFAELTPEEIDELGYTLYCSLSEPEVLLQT
UniProt Q9H0B6, sequence (Q9H0B6 whole entry, looked up): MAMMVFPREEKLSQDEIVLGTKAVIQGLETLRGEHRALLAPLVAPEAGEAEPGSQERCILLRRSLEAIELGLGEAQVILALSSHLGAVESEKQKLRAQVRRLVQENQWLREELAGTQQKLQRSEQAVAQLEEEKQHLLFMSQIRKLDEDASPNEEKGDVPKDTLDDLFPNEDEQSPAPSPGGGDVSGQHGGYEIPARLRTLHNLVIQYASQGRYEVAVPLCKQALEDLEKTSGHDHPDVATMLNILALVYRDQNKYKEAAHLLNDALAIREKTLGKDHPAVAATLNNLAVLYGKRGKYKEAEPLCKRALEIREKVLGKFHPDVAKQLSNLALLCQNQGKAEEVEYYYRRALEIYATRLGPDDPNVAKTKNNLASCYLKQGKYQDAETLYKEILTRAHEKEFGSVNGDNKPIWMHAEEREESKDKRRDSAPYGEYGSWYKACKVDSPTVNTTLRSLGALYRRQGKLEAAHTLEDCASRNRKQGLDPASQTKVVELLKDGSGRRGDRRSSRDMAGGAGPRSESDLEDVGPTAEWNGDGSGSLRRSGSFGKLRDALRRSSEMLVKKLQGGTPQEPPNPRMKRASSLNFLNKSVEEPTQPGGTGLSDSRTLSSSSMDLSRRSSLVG
UniProt P07948, sequence (P07948 whole entry, looked up): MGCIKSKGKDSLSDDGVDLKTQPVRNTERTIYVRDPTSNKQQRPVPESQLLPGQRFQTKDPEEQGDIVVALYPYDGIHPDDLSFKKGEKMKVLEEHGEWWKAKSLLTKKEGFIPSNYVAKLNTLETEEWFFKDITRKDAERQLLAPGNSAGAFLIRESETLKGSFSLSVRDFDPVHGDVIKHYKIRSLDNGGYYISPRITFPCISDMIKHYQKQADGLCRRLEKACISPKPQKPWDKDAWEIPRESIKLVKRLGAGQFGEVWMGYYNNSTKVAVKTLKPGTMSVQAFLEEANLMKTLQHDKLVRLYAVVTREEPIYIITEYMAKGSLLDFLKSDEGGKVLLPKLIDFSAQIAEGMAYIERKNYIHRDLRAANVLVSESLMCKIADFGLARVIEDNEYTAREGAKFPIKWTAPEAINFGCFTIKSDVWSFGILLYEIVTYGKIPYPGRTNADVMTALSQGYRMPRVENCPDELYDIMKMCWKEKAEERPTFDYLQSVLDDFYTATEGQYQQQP
UniProt O00214, sequence (O00214 whole entry, looked up): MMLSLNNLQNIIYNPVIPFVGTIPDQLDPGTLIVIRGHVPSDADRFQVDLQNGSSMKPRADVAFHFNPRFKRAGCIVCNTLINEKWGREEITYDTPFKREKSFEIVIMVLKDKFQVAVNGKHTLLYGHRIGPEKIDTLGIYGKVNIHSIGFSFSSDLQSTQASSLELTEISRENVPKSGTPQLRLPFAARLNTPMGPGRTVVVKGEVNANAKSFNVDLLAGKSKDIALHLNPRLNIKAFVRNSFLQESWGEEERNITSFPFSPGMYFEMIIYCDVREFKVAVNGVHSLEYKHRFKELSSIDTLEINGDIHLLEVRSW
UniProt Q16539, sequence (Q16539 whole entry, looked up): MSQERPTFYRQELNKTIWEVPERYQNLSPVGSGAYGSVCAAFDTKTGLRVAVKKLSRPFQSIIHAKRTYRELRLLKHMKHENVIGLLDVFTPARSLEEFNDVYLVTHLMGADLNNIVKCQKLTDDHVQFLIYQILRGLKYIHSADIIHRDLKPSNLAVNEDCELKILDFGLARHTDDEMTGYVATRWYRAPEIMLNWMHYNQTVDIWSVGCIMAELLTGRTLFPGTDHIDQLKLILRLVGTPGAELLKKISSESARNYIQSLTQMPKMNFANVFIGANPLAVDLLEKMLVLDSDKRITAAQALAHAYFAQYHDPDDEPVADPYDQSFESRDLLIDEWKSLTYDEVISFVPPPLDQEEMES
UniProt Q14681, sequence (Q14681 whole entry, looked up): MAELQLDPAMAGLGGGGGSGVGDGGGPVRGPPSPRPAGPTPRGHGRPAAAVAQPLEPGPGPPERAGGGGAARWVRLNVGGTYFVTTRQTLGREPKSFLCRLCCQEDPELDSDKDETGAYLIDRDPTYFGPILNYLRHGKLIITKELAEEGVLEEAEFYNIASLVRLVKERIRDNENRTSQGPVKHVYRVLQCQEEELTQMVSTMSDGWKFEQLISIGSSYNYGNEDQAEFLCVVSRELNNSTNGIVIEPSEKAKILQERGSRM
UniProt Q9BRT3, sequence (Q9BRT3 whole entry, looked up): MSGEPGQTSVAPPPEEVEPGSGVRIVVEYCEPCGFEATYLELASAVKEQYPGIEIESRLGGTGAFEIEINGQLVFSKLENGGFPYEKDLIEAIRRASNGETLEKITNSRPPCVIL

log2 fold change, inactive:
MAGI1 (UniProt Q96QZ7) 0
LGALS8 isoform 2 (UniProt O00214) 0.101
MAPK14 (UniProt Q16539) -0.006
INPP5B (UniProt P32019) 0.026
IRAK4 (UniProt Q9NWZ3) 0.096
KCTD2 (UniProt Q14681) 0.139
ILK (UniProt Q13418) 0.074
KLC2 (UniProt Q9H0B6) 0.011
LUC7L (UniProt Q9NQ29) 0.083
MED12 isoform 2 (UniProt Q93074) 0.177
MAPK8 isoform 3 (UniProt P45983) -0.038
MFN1 (UniProt Q8IWA4) -0.028
LYN (UniProt P07948) -0.024
MIEN1 (UniProt Q9BRT3) -0.01
LBR (UniProt Q14739) -0.174
KIF3B (UniProt O15066) 0.23
IPO13 (UniProt O94829) 0.106
IKZF1 (UniProt Q13422) 0.042
MIEF1 (UniProt Q9NQG6) 0.032
IRF3 (UniProt Q14653) -0.022
LARP4 isoform 4 (UniProt Q71RC2) 0.095
MCCC2 (UniProt Q9HCC0) -0.002
LRBA, A0A494BZW2 -0.025
